The panel holds about 83,000 compounds, 20% with a hit somewhere; the sample as a whole holds those more often.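 The endpoint reported here, percent growth, reads 100 for growth as untreated, 0 for no net growth and -100 for all cells dead.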 The source made the active and inactive calls. The calls were made as follows: active = growth percent below 10; inactive = the rest.
Experiments:
Test in all cases: NCI-60 one-dose screen, 48 h (100 = growth as untreated, 0 = no growth, -100 = all killed)
Settings in all cases: 10 µM unless noted
[1] = system: EKVX NSCLC
[2] = system: SN12C renal
[3] = system: UO-31 renal
[4] = system: TK-10 renal
[5] = system: ACHN renal
[6] = system: CAKI-1 renal
[7] = system: A498 renal
[8] = system: CCRF-CEM leukemia
[9] = system: MOLT-4 leukemia
[10] = system: SR leukemia
[11] = system: RPMI-8226 leukemia
[12] = system: OVCAR-8 ovarian
[13] = system: OVCAR-5 ovarian
[14] = system: OVCAR-4 ovarian
[15] = system: SK-OV-3 ovarian
[16] = system: IGROV1 ovarian
[17] = system: OVCAR-3 ovarian
[18] = system: HS 578T breast
[19] = system: NCI/ADR-RES ovarian

Measured: growth

CCCCCCCN(CCCCCCC)C(=N)c1ccc(OC)c2ccccc12
active: [1] -21.7% | [2] -75.4% | [3] -86.6% | [4] -89.4% | [5] -91.9% | [6] -12.2% | [7] -52.9% | [8] -43.5% | [9] -50.4% | [10] -48.6% | [11] -48.8% | [12] -66.3% | [13] -82.4% | [14] -98% | [15] -68.2% | [16] -73.5% | [17] -94.6% | [18] -60.6% | [19] -75.7%

O=C1NC(Cc2c[nH]c3ccccc23)C(=O)N1Cc1ccc(Cl)cc1 (stereo unspecified)
inactive: [1] 103% | [2] 99.7% | [3] 76% | [4] 135% | [5] 95% | [6] 86.9% | [7] 78.9% | [9] 85.4% | [10] 90.1% | [11] 73.1% | [12] 97.9% | [13] 108% | [14] 96.9% | [15] 101% | [16] 85.2% | [17] 106% | [18] 108% | [19] 106%

CC(C)(C)OC(=O)N[C@@H](Cc1ccccc1)C(=O)N(Cc1ccccc1)C1(C(=O)NCc2ccccc2)CCN(Cc2ccccc2)CC1
inactive: [2] 19.3% | [3] 15.5% | [4] 62.3% | [5] 40.8% | [8] 33.9% | [11] 22.8% | [12] 22.6% | [13] 31.1% | [15] 69.9% | [16] 59.1% | [17] 48.5% | [18] 71.5% | [19] 12.1%
active: [7] 8.13% | [9] 7.74% | [10] -0.167%

CCCCCC(=O)OCc1ccccc1
inactive: [2] 98.1% | [3] 82.7% | [4] 99.7% | [5] 98.1% | [6] 96.5% | [7] 114% | [9] 86.3% | [10] 85.4% | [11] 102% | [12] 102% | [13] 105% | [14] 110% | [15] 93.7% | [17] 102% | [19] 100%

CCn1cc(C(=O)O)c(=O)c2cc(F)c(N3CCN(S(=O)(=O)c4ccc(OC)c(OC)c4)CC3)cc21
inactive: [2] 101% | [3] 62.1% | [4] 100% | [5] 93% | [6] 99% | [7] 90.4% | [8] 99.7% | [9] 78.9% | [10] 88.3% | [11] 99.3% | [12] 102% | [13] 102% | [14] 110% | [15] 135% | [16] 108% | [17] 109% | [19] 107%

CC(C)N(Cc1ccc(CN(C(=O)CCl)C(C)C)cc1)C(=O)CCl
active: [3] -83.6% | [5] 5.84% | [8] -29.4% | [9] 8.54% | [10] 8.59% | [11] 1.57% | [12] -12.9% | [13] 4.12% | [16] -49.3% | [17] -76.1% | [19] 4.6%
inactive: [1] 82.6% | [2] 15.4% | [4] 70.5% | [6] 33.6% | [7] 88.2% | [14] 26.4% | [15] 49.7% | [18] 59.3%

O=[N+]([O-])c1ccc(S(=O)(=O)N2CCN(c3ccnc4cc(Cl)ccc34)CC2)c([N+](=O)[O-])c1
active: [10] 3.12%
inactive: [1] 87.9% | [2] 88.2% | [3] 55.4% | [4] 95.4% | [5] 84.3% | [6] 81.1% | [7] 90% | [8] 14.8% | [9] 44.5% | [11] 25.7% | [12] 97.1% | [13] 106% | [14] 95.3% | [15] 105% | [16] 99.5% | [17] 93% | [18] 89.1% | [19] 95.5%

COc1ccc(/C=C\c2cc(OC)c(OC)c(OC)c2)c(NS(=O)(=O)c2ccc(C(C)(C)C)cc2)c1O
active: [17] 0.435% | [19] 9.51%
inactive: [2] 29.5% | [3] 52.3% | [4] 50.8% | [5] 25.2% | [6] 24.4% | [8] 20.6% | [9] 21.8% | [10] 16.4% | [11] 27.9% | [12] 21.9% | [13] 32.4% | [14] 28.2% | [15] 31% | [16] 38.5% | [18] 35.4%

CN(C)C/C=C/C(=O)Nc1cc2c(Nc3ccc(F)c(Cl)c3F)ncnc2cc1OCCOC(F)F
active: [2] 2.22% | [3] 4.31% | [4] 9.78% | [5] -7.73% | [7] -47.7% | [9] 4.26% | [15] 0.142% | [16] -15.6% | [17] -15.4% | [18] -19.2%
inactive: [1] 12.4% | [8] 26.3% | [10] 14.8% | [11] 11.4% | [12] 26.6% | [13] 26.6% | [14] 16%

CCN1C(=O)N(CC)C2C1NN=c1s/c(=C\c3ccccn3)c(=O)n12 (stereo unspecified)
inactive: [1] 61.7% | [2] 40.7% | [3] 43.8% | [4] 51.2% | [5] 43.4% | [6] 30.2% | [9] 42.5% | [11] 22.5% | [12] 31.2% | [13] 58.9% | [14] 50.2% | [16] 43.7%
active: [7] -29.2% | [10] 5.28% | [17] 2.57% | [18] 7.13% | [19] 2.1%

Cc1cc2c(c(=O)o1)C(c1ccc(OC(=O)N3CCOCC3)cc1)C(C#N)=C(N)O2 (stereo unspecified)
inactive: [2] 108% | [3] 90.2% | [4] 95.6% | [5] 102% | [6] 95.2% | [7] 106% | [8] 111% | [9] 98.3% | [11] 109% | [12] 104% | [13] 98.9% | [14] 109% | [15] 101% | [16] 107% | [17] 109% | [18] 116% | [19] 105%

C#CCC1(c2ccc(F)c(F)c2)NS(=O)(=O)c2ccccc21 (stereo unspecified)
inactive: [1] 103% | [2] 106% | [3] 86.4% | [4] 83.6% | [5] 113% | [6] 94.4% | [8] 99.2% | [9] 90% | [10] 76% | [11] 109% | [12] 93.9% | [13] 107% | [15] 96.9% | [16] 94.3% | [17] 109% | [18] 101% | [19] 103%

CN(C)c1nc(N)c(N=O)c(N)n1
inactive: [1] 111% | [2] 110% | [3] 101% | [4] 110% | [5] 109% | [6] 103% | [7] 76.1% | [8] 112% | [9] 105% | [11] 110% | [12] 114% | [13] 111% | [15] 99.2% | [16] 110% | [17] 101% | [18] 106% | [19] 122%

CCC(=O)Oc1cc(/C=C/C(=O)O[C@H]2C[C@H]3CN4CCc5c([nH]c6cc(OC)ccc56)[C@@H]4C[C@@H]3[C@@H](C(=O)OC)[C@@H]2OC)ccc1OC
active: [7] 5.24% | [10] 1.95%
inactive: [2] 55.9% | [3] 40.9% | [4] 75.2% | [5] 46.2% | [6] 45.6% | [8] 38.1% | [9] 50.8% | [12] 86.8% | [13] 87% | [14] 56.9% | [15] 86.5% | [16] 88.5% | [17] 73.1% | [18] 56.5% | [19] 87.1%

COC1=CC(c2ccc[nH]2)=N/C1=C\c1[nH]c(C)c(C(=O)CCCCC(=O)NCc2ccccc2)c1C
active: [6] -9.17% | [17] -5.91%
inactive: [2] 44.9% | [3] 13.9% | [4] 45.8% | [5] 50.2% | [7] 89.1% | [8] 39.2% | [9] 70.1% | [10] 91% | [12] 31.5% | [13] 47.3% | [14] 50.8% | [15] 83.3% | [18] 72% | [19] 42%

Cc1ccnc2nc(C(=O)OCC(=O)Nc3ccc(-c4ccccc4)cc3)nn12
inactive: [1] 104% | [2] 102% | [3] 62.8% | [4] 118% | [5] 107% | [6] 91% | [7] 105% | [9] 65% | [10] 53.3% | [11] 98.1% | [12] 102% | [13] 96% | [14] 95% | [15] 116% | [17] 112% | [18] 125%

COc1ccc(C(=O)c2cc(OC)c(OC)c(OC)c2)cc1/C=C/C(=O)c1ccc(OC)c(OC)c1
inactive: [2] 42.3% | [3] 26.3% | [4] 63.8% | [5] 20.4% | [7] 74.1% | [9] 12.8% | [12] 26.1% | [15] 38.4% | [16] 29.7% | [18] 31.5% | [19] 19%
active: [8] 6.83% | [10] 3.96% | [13] 0.936% | [17] -22.1%

Cc1oc2nc[nH]c(=O)c2c1C(=O)/C=C/c1ccc(Cl)cc1
active: [10] -30.6% | [11] -14.1% | [17] 4.32%
inactive: [1] 62% | [2] 25.4% | [3] 37.9% | [4] 32.3% | [5] 27.2% | [6] 26.1% | [7] 62.4% | [9] 40.7% | [12] 15.8% | [13] 34.5% | [14] 29.8% | [18] 60.5% | [19] 10.4%

COc1ccc(/C=C/C(=O)c2cccc(B(O)O)c2)cc1O
inactive: [2] 28.7% | [3] 19.9% | [4] 99.3% | [5] 60.6% | [7] 52.1% | [8] 37.3% | [9] 46.6% | [12] 60.1% | [13] 88.4% | [14] 73.9% | [15] 58.1% | [16] 18.2% | [18] 32.9%
active: [10] 6.45% | [11] 5.96% | [17] -6.95%
